Source: PubChem (National Center for Advancing Translational Sciences (NCATS))
USP1-UAF1 inh: inhibitors of human USP1/UAF1 deubiquitinase | 390,000 tested, 0.23% active | AID 743255 | recombinant USP1/UAF1, Ub-Rhodamine cleavage fluorescence | O94782 | Potency, µM (series often up to 57.1 µM), for the others: top-dose activity change, negative = inhibition, actives largely listed as inhibitors; further: on the % scale 0 is the no-effect control and ±100 the full control effect; nearly all actives have a fitted effect of over 60% in size
Target sequence (O94782 whole entry, looked up): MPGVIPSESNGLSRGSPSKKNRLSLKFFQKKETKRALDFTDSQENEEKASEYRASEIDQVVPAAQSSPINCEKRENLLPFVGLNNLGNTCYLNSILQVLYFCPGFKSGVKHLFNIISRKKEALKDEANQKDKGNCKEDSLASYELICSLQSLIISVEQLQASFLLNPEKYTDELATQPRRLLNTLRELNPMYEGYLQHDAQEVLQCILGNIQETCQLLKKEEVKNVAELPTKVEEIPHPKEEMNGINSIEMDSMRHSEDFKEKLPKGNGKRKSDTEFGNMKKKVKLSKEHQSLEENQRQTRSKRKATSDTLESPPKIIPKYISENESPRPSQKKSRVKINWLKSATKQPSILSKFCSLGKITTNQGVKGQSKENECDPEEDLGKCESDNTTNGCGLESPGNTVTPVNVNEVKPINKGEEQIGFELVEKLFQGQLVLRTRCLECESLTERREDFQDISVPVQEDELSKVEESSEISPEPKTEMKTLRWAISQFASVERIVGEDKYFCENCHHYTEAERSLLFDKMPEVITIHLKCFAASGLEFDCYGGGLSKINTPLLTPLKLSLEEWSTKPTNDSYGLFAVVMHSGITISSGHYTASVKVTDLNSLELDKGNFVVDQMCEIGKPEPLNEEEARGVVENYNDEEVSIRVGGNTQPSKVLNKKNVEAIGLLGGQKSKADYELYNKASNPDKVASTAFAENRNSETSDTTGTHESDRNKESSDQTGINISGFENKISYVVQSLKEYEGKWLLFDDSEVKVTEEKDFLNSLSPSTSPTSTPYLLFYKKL
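1 nM enzyme complex + cpd, 15 min RT; start with Ub-Rho 150nM final; kinetic fluorescence ex 480/em 540, 6 reads q60 s. Buffer 50mM HEPES pH 7.8, 0.5mM EDTA, 0.1 mg/ml BSA, 1mM TCEP, 0.01% Tween-20.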
VDR inh: inhibitors of human vitamin D receptor. P11473. VDR-SRC2-3 peptide fluorescence polarization, 2 h. Potency, µM, inactives show max response, negative = inhibition, hits mostly inhibitors. 400,000 tested, 0.93% active. AID 504847; further: on the % scale 0 is the no-effect control and ±100 the full control effect
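Fluorescence polarization assay measuring small-molecule disruption of VDR binding to the coregulator peptide SRC2-3. Compounds were pin-transferred (23 nl) into the reagent mix and incubated 2 h at room temperature before reading.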
EPAC1 antag: antagonists of human EPAC1; O95398; EPAC1 GEF assay, Rap1b-BODIPY-GDP exchange fluorescence; Potency, µM (series often up to 115 µM), without a hit: at the top dose activity change, negative = inhibition, usual class: inhibitors; 360,000 tested, 0.14% active; AID 720709;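 further: plate controls were vehicle for no effect and positive control for full effect; nearly all actives have a fitted effect of over 50% in size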
EPAC1 agonist: activates human EPAC1 exchange factor. EPAC1 agonist qHTS, biochemical assay; response scale: 100% = response to 6.5 mM cAMP. Potency, µM (series often up to 154 µM), without a hit: at the top dose activation, most hits filed as activators. 360,000 tested, 0.073% active. AID 720707; further: nearly all actives have a fitted effect of over 60% in size
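EPAC1 100 nM, Rap1B–BODIPY-GDP 250 nM, unlabeled GDP 50 uM; compound titration; 5 min RT; kinetic read ex480/em540 at 5-min intervals ×30 min; data normalized to 6.5 mM cAMP agonist control.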
EPAC2 antag: blocks human EPAC2 exchange factor | 360,000 tested, 0.18% active | Q8WZA2 | AID 720708 | EPAC2 GEF exchange of Rap1B-BODIPY-GDP, fluorescence | Potency, µM (series often up to 114 µM), inactives show at the top dose activity, negative = inhibition, most hits filed as inhibitors; further: on the % scale 0 is the no-effect control and ±100 the full control effect; nearly all actives have a fitted effect of over 45% in size
EPAC2 agonist: activates human EPAC2 exchange factor; EPAC2 activation, biochemical qHTS; response scale: 100% = 6.5 mM cAMP response; Potency, µM (titrated, usually from 154 µM), for inactives: top-dose activation, usual class: activators; 360,000 tested, 0.079% active; AID 720711; further: nearly all actives have a fitted effect of over 50% in size
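Fluorescence exchange assay: 100 nM EPAC2 with 250 nM RAP1B-BODIPY-GDP and 50 uM GDP; compounds tested as a concentration-titration series (qHTS). Loss of Rap1-bound BODIPY-GDP fluorescence read at 480/540 nm; data normalized to 6.5 mM cAMP.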
* hit, by the source's call; [ ] = another dose, or the depositor's remark. An excerpt weighted towards active compounds, which were near 1.2% of everything screened. The call rests on the fitted dose curve; in most records, active means well fitted curve in the direction sought with a large enough effect; inconclusive means small, poorly fitted or top-dose-only effect, or another doubt; inactive means no such curve, though single readings can be large; an effect the other way counts as inactive or inconclusive. Potency means the concentration at half of the fitted maximal effect.

Results for O=C1c2cccc3c(N4CCCCC4)ccc(c23)C(=O)N1c1ccccn1 ?
USP1-UAF1 inh: -22%; VDR inh: -6%; EPAC1 antag: 2%; EPAC1 agonist: 0%; EPAC2 antag: -18%[57.1 µM]; EPAC2 agonist: -10%

What do the screens show for `Cc1ccc(/C(C#N)=C\c2ccc(N3CCOCC3)o2)cc1`?
USP1-UAF1 inh: 25µM*; VDR inh: inconclusive; EPAC1 antag: -3%; EPAC1 agonist: 11%; EPAC2 antag: 0%; EPAC2 agonist: inconclusive

How did CCc1ccc(/C=C2/SC(=S)N(CCCC(=O)Nc3ccccc3C(=O)O)C2=O)cc1 do in these assays?
USP1-UAF1 inh: -19%; VDR inh: inconclusive; EPAC1 antag: 40µM*; EPAC1 agonist: 2%; EPAC2 antag: inconclusive; EPAC2 agonist: -6%

Results for Cc1ccc2sc(C)[n+](CCCS(=O)(=O)[O-])c2c1 ?
USP1-UAF1 inh: -3%; VDR inh: -28%; EPAC1 antag: 18%; EPAC1 agonist: 5%; EPAC2 antag: 14%; EPAC2 agonist: 4%

Results for COc1ccc(/C=C2\N=C(C)OC2=O)cc1OC(C)=O ?
USP1-UAF1 inh: -8%; VDR inh: 50µM*; EPAC1 antag: 1%; EPAC1 agonist: 7%; EPAC2 antag: 1%; EPAC2 agonist: 18%

Results for O=C(c1ccncc1)N1N=C2CCCCCC2C1(O)C(F)(F)F (stereo unspecified) ?
USP1-UAF1 inh: -9%; VDR inh: 23%; EPAC1 antag: 13%; EPAC1 agonist: 11%; EPAC2 antag: -5%; EPAC2 agonist: 9%

How did C=CCN(c1ccc(C(=O)Nc2cccc(C)c2)cc1)S(C)(=O)=O do in these assays?
USP1-UAF1 inh: -15%; VDR inh: -4%; EPAC1 antag: -7%; EPAC1 agonist: 6%; EPAC2 antag: -14%; EPAC2 agonist: 18%

How did OC[C@@H]1O[C@H](OC2[C@@H](O)[C@@H](O)[C@@H](O)O[C@@H]2CO)[C@H](O)[C@@H](O)[C@@H]1OC1O[C@H](CO)[C@@H](O)[C@H](O)[C@@H]1O (stereo partly specified) do in these assays?
VDR inh: -7%

What do the screens show for `CC(C)(C)c1ccc(C2=NC(=O)C(CC(=O)O)S2)cc1` (stereo unspecified)?
USP1-UAF1 inh: -21%; VDR inh: 25µM*; EPAC1 antag: -16%; EPAC1 agonist: -2%; EPAC2 antag: 4%; EPAC2 agonist: 10%

How did COc1cccc2c1C(=O)c1c(O)c3c(c(O)c1C2=O)CC(O)(C(C)=O)CC3OC1CC(N(C)C)C(O)C(C)O1 (stereo unspecified) do in these assays?
USP1-UAF1 inh: inconclusive; VDR inh: -7%; EPAC1 antag: 28%; EPAC1 agonist: 89µM*; EPAC2 antag: 21%; EPAC2 agonist: 9%

What do the screens show for `O=c1cc(CSc2nc3ccccc3c(=O)[nH]2)c2ccc(O)cc2o1`?
USP1-UAF1 inh: -14%; VDR inh: -15%; EPAC1 antag: 50µM*; EPAC1 agonist: -23%; EPAC2 antag: -16%; EPAC2 agonist: 5%

How did CCOC(=O)c1c(NC(=O)CSc2cn(CCNC(=O)c3ccccc3OC)c3ccccc23)sc2c1CCC2 do in these assays?
USP1-UAF1 inh: -10%; VDR inh: -3%

Results for COC(=O)CCC(=O)OC1(C)C(=O)C2=CN(CC3CC3)C(c3ccc(OC)cc3)=CC2=C(Br)C1=O (stereo unspecified) ?
USP1-UAF1 inh: 32µM*; VDR inh: inconclusive; EPAC1 antag: 14%; EPAC1 agonist: -1%; EPAC2 antag: 11%; EPAC2 agonist: 3%

How did CC(=O)OCC1=C(C(=O)O)N2C(=O)C(NC(=O)c3ccc(COc4ccc(Cl)cc4)o3)C2SC1 (stereo unspecified) do in these assays?
USP1-UAF1 inh: -2%; VDR inh: 45µM*; EPAC1 antag: 5%; EPAC1 agonist: -3%; EPAC2 antag: -6%; EPAC2 agonist: 12%

Results for CSc1nc(O)c(C(c2ccc(F)cc2)c2c(O)nc(SC)[nH]c2=O)c(=O)[nH]1 ?
USP1-UAF1 inh: -17%; VDR inh: inconclusive; EPAC1 antag: 5%; EPAC1 agonist: 1%; EPAC2 antag: 4%; EPAC2 agonist: 5%

How did Cc1c(O)c2ccccc2n(-c2ccccc2)c1=O do in these assays?
USP1-UAF1 inh: -13%; VDR inh: -5%; EPAC1 antag: 5%; EPAC1 agonist: -4%; EPAC2 antag: 9%; EPAC2 agonist: 5%

Results for COc1ccc(NC(=O)c2c(C)oc3ccc(O)c(CN4CCCCCC4)c23)cc1Cl ?
USP1-UAF1 inh: 7%; VDR inh: 4%
